# Results as given in PubChem BioAssay (Tox21).
# Values joined by “and” are separate entries in the source; they are usually repeats but may differ in a detail not shown here. Identical values can stand only once. Results filed as inconclusive are left out. Entries that show only a call come without a potency. More than one record can exist for a structure, and the calls need not agree. Active and inactive are the calls of the source. Unless noted, calls come from the whole dose curve; as a rule, active = well fitted curve in the direction sought with a large enough effect in the repeat runs; inconclusive = weak or mixed curves; inactive = no such curve, though single readings can be large; an effect the other way counts as inactive or inconclusive.
# Assays:
# [1] = qHTS RealTime-Glo MT Cell Viability Assay in HEK293 cells - 0 hour (AID 1224880); note: top concentration of the series differs between compounds; nearly all actives have a fitted effect of over 45% in size
# Summary of the method: (§1)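 Luminescence readout at each listed time point; HEK293, 600 cells/well, RealTime-Glo MT reagent added with cells; compounds pinned (23 nL in DMSO) after 5 h at 37 C; continuous culture at 37 C.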
# [2] = A CellTox Green Cytotoxicity Assay to monitor cytotoxicity in HEK293 cells - 32 hour (AID 1224881); note: nearly all actives have a fitted effect of over 40% in size; note: potency is the fitted concentration of half-maximal effect
# Summary of the method: (§2)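 Read-out: fluorescence of a cell-impermeant cyanine dye staining DNA of dead cells, proportional to cytotoxicity. HEK293, 600 cells/well with reagent, compound (23 nL DMSO) added after 5 h; reads at 0, 8, 16, 24, 32, 40 h.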
# [3] = A CellTox Green Cytotoxicity Assay to monitor cytotoxicity in HepG2 cells - 0 hour (AID 1224882); note: nearly all actives have a fitted effect of over 35% in size
# Summary of the method: (§3)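 HepG2, 600 cells/well premixed w/ CellTox Green; 5 h settle, 37 C/5% CO2; pintool cpd add (DMSO); 37 C, 40 h; fluorescence read at 0, 8, 16, 24, 32, 40 h.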
# [4] = A CellTox Green Cytotoxicity Assay to monitor cytotoxicity in HepG2 cells - 32 hour (AID 1224883); note: nearly all actives have a fitted effect of over 50% in size; note: potency is the fitted concentration of half-maximal effect
# Summary of the method: as §3
# [5] = A CellTox Green Cytotoxicity Assay to monitor cytotoxicity in HEK293 cells - 8 hour (AID 1224884); note: nearly all actives have a fitted effect of over 35% in size; note: potency is the fitted concentration of half-maximal effect
# Summary of the method: as §2
# [6] = qHTS RealTime-Glo MT Cell Viability Assay in HepG2 cells - 16 hour (AID 1224885); note: nearly all actives have a fitted effect of over 50% in size
# Summary of the method: (§4)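 HepG2 suspension premixed with RealTime-Glo reagents is plated at 600 cells per well and left 5 h at 37 C/5% CO2. Compounds in DMSO then go in, and bioluminescence reflecting viable cell number is recorded over 40 h.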
# [7] = qHTS RealTime-Glo MT Cell Viability Assay in HEK293 cells - 24 hour (AID 1224886); note: nearly all actives have a fitted effect of over 50% in size; note: potency is the fitted concentration of half-maximal effect
# Summary of the method: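 Reads taken at 0, 8, 16, 24, 32 and 40 h from the same wells. HEK293 cells (600/well) carried RealTime-Glo reagents from seeding, with compound added after a 5 h settle at 37 C.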
# [8] = qHTS RealTime-Glo MT Cell Viability Assay in HEK293 cells - 8 hour (AID 1224887); note: top concentration of the series differs between compounds; nearly all actives have a fitted effect of over 50% in size
# Summary of the method: as §1
# [9] = A CellTox Green Cytotoxicity Assay to monitor cytotoxicity in HEK293 cells - 16 hour (AID 1224888); note: nearly all actives have a fitted effect of over 35% in size
# Summary of the method: as §2
# [10] = qHTS RealTime-Glo MT Cell Viability Assay in HepG2 cells - 0 hour (AID 1224889); note: nearly all actives have a fitted effect of over 50% in size
# Summary of the method: as §4
# [11] = A CellTox Green Cytotoxicity Assay to monitor cytotoxicity in HepG2 cells - 8 hour (AID 1224890); note: nearly all actives have a fitted effect of over 45% in size
# Summary of the method: as §3
# [12] = qHTS assay to identify small molecule antagonists of the estrogen receptor alpha (ER-alpha) signaling pathway using the BG1 cell line in the presence of 0.1 nM 17-beta-estradiol - cell viability counter screen (AID 1259241); note: nearly all actives have a fitted effect of over 40% in size
# Summary of the method: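 Measures cytotoxicity alongside the ER-alpha antagonist readout: VM7Luc4E2 cells, charcoal-stripped serum, 0.1 nM 17beta-estradiol final, 22 hr compound incubation at 37C, CellTiter-Fluor fluorescence.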
# [13] = qHTS assay to identify small molecule antagonists of the androgen receptor (AR) signaling pathway using the MDA cell line in the presence of 0.5 nM R1881 - cell viability counter screen (AID 1259242); note: nearly all actives have a fitted effect of over 45% in size; note: potency is the fitted concentration of half-maximal effect
# Summary of the method: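 Live-cell protease fluorescence, CellTiter-Fluor, 30 min at 37C. Cells: MDA-kb2, 3,000/well, preincubated 5 hr. Compounds plus 0.5 nM R1881 final, 16 hr, 37C, 0% CO2.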
# [14] = qHTS assay to identify small molecule HDAC inhibitors (AID 1259364); note: potency is the fitted concentration of half-maximal effect;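 note: wild-type HCT-116 cells with endogenous class I/II HDAC activity; nearly all actives have a fitted effect of over 45% in size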
# Summary of the method: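 HCT-116 (wild type), 1,500 cells/well, overnight; compound 2 hr 37C 5% CO2; HDAC-Glo I/II reagent 30 min RT; luminescence readout.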
# [15] = qHTS assay to identify small molecule HDAC inhibitors - cell viability counter screen (AID 1259365)
# Summary of the method: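 Following a 2hr exposure of overnight-plated wild-type HCT-116 cells to DMSO-delivered compounds, CellTiter-Glo was added and luminescence recorded after 30min at room temperature.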
# [16] = qHTS assay to identify small molecule agonists of the sonic hedgehog signaling (Shh) pathway - cell viability counter screen (AID 1259366); note: nearly all actives have a fitted effect of over 50% in size; note: potency is the fitted concentration of half-maximal effect
# Summary of the method: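 After a 4hr attachment at 37C, NIH/3T3 cells bearing an integrated Gli1-driven luciferase reporter were dosed with compounds. Treatment lasted 24hr, with the final hour including CellTiter-Fluor for a fluorescence viability measurement.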
# [17] = qHTS assay to identify small molecule antagonists of the sonic hedgehog signaling (Shh) pathway - cell viability counter screen (AID 1259367); note: nearly all actives have a fitted effect of over 55% in size; note: potency is the fitted concentration of half-maximal effect
# Summary of the method: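 Fluorescence read-out (CellTiter-Fluor, 1 hr at 37C) taken after 23 hr compound treatment of 3T3 Gli1-Luc cells stimulated with conditioned medium. Cells were seeded at 2,000 per well and pre-incubated 4 hr.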
# [18] = qHTS assay to identify small molecule agonists of the sonic hedgehog signaling (Shh) pathway (AID 1259368; calls by dose curve;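 note: NIH/3T3-derived 3T3Gli1-Luc cells carrying a stable Gli1-driven firefly luciferase reporter; series mostly up to about 92 µM; nearly all actives have a fitted effect of over 15% in size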)
# Summary of the method: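 Read-out: firefly luciferase luminescence from a Gli1 response element reporter stably integrated in NIH/3T3-derived 3T3Gli1-Luc cells, measured 30 min at room temperature after reagent addition. Compound exposure lasted 24 hr at 37 C, 5% CO2.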
# [19] = molecular target: Estrogen receptor (Homo sapiens) (UniProt P03372); experiment: qHTS assay to identify small molecule antagonists of the estrogen receptor alpha (ER-alpha) signaling pathway using the BG1 cell line in the presence of 0.1 nM 17-beta-estradiol (AID 1259244); note: nearly all actives have a fitted effect of over 50% in size; note: potency is the fitted concentration of half-maximal effect
# Chain of Estrogen receptor (Homo sapiens) (P03372 whole entry, looked up): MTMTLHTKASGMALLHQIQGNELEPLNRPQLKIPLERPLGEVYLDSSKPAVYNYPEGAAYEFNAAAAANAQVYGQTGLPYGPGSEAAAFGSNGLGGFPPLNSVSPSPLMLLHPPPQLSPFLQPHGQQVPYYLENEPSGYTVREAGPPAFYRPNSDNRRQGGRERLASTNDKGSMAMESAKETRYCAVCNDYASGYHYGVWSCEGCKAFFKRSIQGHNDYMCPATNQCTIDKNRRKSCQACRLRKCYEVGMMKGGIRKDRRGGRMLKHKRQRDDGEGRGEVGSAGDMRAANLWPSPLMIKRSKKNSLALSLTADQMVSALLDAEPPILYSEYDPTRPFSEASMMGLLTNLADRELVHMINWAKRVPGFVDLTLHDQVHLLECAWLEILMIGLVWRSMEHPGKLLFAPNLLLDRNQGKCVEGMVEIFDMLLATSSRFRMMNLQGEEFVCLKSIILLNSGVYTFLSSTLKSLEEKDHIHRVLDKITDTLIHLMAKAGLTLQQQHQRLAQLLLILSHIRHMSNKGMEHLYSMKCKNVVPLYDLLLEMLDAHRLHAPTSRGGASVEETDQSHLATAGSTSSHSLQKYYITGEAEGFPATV
# Summary of the method: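 Luminescence after ONE-Glo (30 min, room temperature) measured ERE-luciferase activity in VM7Luc4E2 cells treated 22 h with compound and 0.1 nM final 17beta-estradiol as stimulator.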
# [20] = molecular target: Androgen receptor (Homo sapiens) (UniProt P10275); experiment: qHTS assay to identify small molecule antagonists of the androgen receptor (AR) signaling pathway using the MDA cell line in the presence of 0.5 nM R1881 (AID 1259243); note: nearly all actives have a fitted effect of over 50% in size; note: potency is the fitted concentration of half-maximal effect
# Chain of Androgen receptor (Homo sapiens) (P10275 whole entry, looked up): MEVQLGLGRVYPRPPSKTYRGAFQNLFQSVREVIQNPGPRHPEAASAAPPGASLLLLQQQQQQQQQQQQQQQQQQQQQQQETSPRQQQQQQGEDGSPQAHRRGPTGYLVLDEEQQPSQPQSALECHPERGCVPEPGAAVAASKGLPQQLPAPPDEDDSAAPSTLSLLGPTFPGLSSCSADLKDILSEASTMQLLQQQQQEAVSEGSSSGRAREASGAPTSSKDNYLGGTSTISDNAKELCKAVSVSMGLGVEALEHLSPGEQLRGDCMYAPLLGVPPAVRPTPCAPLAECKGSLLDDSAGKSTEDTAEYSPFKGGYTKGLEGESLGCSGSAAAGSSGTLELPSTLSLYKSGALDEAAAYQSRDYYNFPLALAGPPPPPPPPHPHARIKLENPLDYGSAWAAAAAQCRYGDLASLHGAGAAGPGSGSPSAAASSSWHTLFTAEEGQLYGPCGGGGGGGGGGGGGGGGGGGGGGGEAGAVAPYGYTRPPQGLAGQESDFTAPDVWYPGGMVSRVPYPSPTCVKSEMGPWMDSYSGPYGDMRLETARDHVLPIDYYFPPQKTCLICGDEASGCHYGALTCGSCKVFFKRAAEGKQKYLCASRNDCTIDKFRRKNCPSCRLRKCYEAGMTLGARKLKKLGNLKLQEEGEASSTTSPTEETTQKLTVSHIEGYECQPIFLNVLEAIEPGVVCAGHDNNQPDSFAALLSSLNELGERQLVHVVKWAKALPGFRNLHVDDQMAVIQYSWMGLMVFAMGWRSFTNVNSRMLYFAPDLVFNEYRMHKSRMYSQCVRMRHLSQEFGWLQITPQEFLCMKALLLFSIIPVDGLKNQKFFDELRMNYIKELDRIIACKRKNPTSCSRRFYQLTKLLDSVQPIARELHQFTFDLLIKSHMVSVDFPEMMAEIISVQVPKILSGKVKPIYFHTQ
# Summary of the method: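 MDA-kb2, MMTV-luc (AR/GR elements); 3,000 cells/well; cpd + 0.5 nM R1881 final; 16 hr 37C, 0% CO2; ONE-Glo 30 min RT; luminescence.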
SMILES,Potency [1],Potency [2],Potency [3],Potency [4],Potency [5],Potency [6],Potency [7],Potency [8],Potency [9],Potency [10],Potency [11],Potency [12],Potency [13],Potency [14],outcome [15],Potency [16],Potency [17],Potency [18],Potency [19],Potency [20]
C=CCN(CC=C)C(=O)C(Cl)Cl,inactive,inactive,inactive,inactive,inactive,inactive,inactive,inactive,inactive,inactive,inactive,inactive,inactive,inactive,inactive,inactive,inactive,inactive,–,–
CCC(CC)Nc1c([N+](=O)[O-])cc(C)c(C)c1[N+](=O)[O-],inactive,inactive,inactive,inactive,inactive,inactive,inactive,inactive,inactive,–,inactive,inactive,inactive,–,inactive,inactive,inactive,inactive,–,–
Cc1ccc(OP(=O)(Oc2ccc(C)cc2)Oc2ccc(C)cc2)cc1,inactive,inactive,inactive,4.89 µM (active) and inactive,inactive,inactive,inactive,inactive,inactive,–,inactive,inactive,inactive,inactive,inactive,inactive,inactive,inactive,–,–
Oc1c(Cl)c(Cl)c(Cl)c(Cl)c1Cl,inactive,inactive,inactive,inactive,inactive,inactive,inactive,inactive,inactive,–,inactive,inactive,inactive,–,inactive,inactive,inactive,inactive,30 µM (active) and 30.6 µM (active),–
CCCCCCCCCCCOC(=O)c1ccccc1C(=O)OCCCCCCCCCCC,inactive,inactive,inactive,inactive,inactive,inactive,inactive,inactive,inactive,inactive,inactive,inactive,inactive,inactive,inactive,inactive,inactive,inactive,inactive,–
COC(=O)c1sccc1S(=O)(=O)NC(=O)Nc1nc(C)nc(OC)n1,inactive,inactive,inactive,inactive,inactive,inactive,inactive,inactive,inactive,inactive,inactive,inactive,inactive,inactive,inactive,inactive,inactive,inactive,inactive,–
CC(C)(C)c1ccccc1O,inactive,44.2 µM (active) and inactive,inactive,49.5 µM (active),inactive,inactive,inactive,inactive,–,inactive,–,inactive,inactive,–,inactive,inactive,inactive,inactive,–,–
O=S(=O)(Oc1ccc(Cl)cc1)c1ccc(Cl)cc1,inactive,inactive,inactive,inactive,inactive,inactive,inactive,inactive,–,inactive,inactive,inactive,inactive,–,inactive,inactive,inactive,inactive,inactive,–
Cc1ccccc1[N+](=O)[O-],inactive,inactive,inactive,inactive,inactive,inactive,inactive,inactive,–,inactive,inactive,inactive,inactive,inactive,inactive,inactive,inactive,inactive,inactive,–
c1nc[nH]n1,inactive,inactive,inactive,inactive,inactive,inactive,inactive,inactive,inactive,–,inactive,inactive,inactive,inactive,inactive,inactive,inactive,inactive,inactive,–
Nc1cccnc1,inactive,inactive,inactive,inactive,inactive,inactive,inactive,inactive,–,–,inactive,inactive,inactive,inactive,inactive,inactive,inactive,inactive,inactive,–
CCOC(=S)S,inactive,inactive,inactive,inactive,inactive,inactive,inactive,inactive,–,inactive,inactive,inactive,inactive,–,inactive,38.6 µM (active) and 20.6 µM (active),30.6 µM (active) and 25.9 µM (active),inactive,–,–
COP(=O)(OC)OC,inactive,inactive,inactive,24.7 µM (active) and inactive,39.2 µM (active) and inactive,inactive,inactive,inactive,inactive,inactive,inactive,inactive,inactive,inactive,inactive,inactive,inactive,inactive,inactive,61.6 µM (active) and inactive
CCCCN(CCCC)N=O,inactive,inactive,inactive,inactive,inactive,inactive,inactive,inactive,inactive,inactive,inactive,inactive,inactive,inactive,inactive,inactive,inactive,inactive,inactive,–
O=[N+]([O-])c1cccc2ccccc12,inactive,inactive,inactive,inactive,inactive,inactive,inactive,inactive,inactive,inactive,inactive,inactive,inactive,–,inactive,inactive,inactive,inactive,inactive,–
O=[N+]([O-])c1c(Cl)c(Cl)c(Cl)c(Cl)c1Cl,inactive,21.8 µM (active) and inactive,inactive,inactive,inactive,inactive,inactive,inactive,inactive,inactive,inactive,inactive,–,inactive,inactive,inactive and 43.3 µM (active),inactive,inactive,inactive,27.2 µM (active) and 27.3 µM (active)
CCC(C)c1cc([N+](=O)[O-])cc([N+](=O)[O-])c1O (stereo not given),inactive,inactive,inactive,inactive,inactive,inactive,inactive,inactive,–,–,inactive,–,inactive and 15.4 µM (active),–,inactive,inactive and 43.3 µM (active),inactive and 24.3 µM (active),inactive,inactive and 17.2 µM (active),–
O=Cc1ccco1,inactive,23.7 µM (active),inactive,inactive,42.2 µM (active) and inactive,inactive,inactive,inactive,–,inactive,inactive,inactive,inactive,inactive,inactive,inactive,inactive,inactive,–,–
NNC(=S)NN,inactive,inactive,inactive,inactive,inactive,inactive,inactive,inactive,inactive,inactive,inactive,inactive,inactive,inactive,inactive,–,inactive,inactive,inactive,–
C=CCc1ccc(OC)cc1,inactive,inactive,inactive,inactive,inactive,inactive,inactive,inactive,inactive,inactive,inactive,inactive,inactive,inactive,inactive,inactive,inactive,inactive,–,–
Cc1c(COC(=O)[C@@H]2[C@H](/C=C(\Cl)C(F)(F)F)C2(C)C)cccc1-c1ccccc1,inactive,inactive,inactive,inactive,inactive,inactive,21.4 µM (active),inactive,inactive,inactive,inactive,inactive,inactive,inactive,inactive,inactive,inactive,inactive,inactive,–
O=C(CCl)c1ccccc1,inactive,inactive and 54.9 µM (active),inactive,inactive,inactive,inactive,inactive and 49 µM (active),inactive,–,inactive,inactive,inactive,inactive,inactive,inactive,inactive,inactive,inactive,–,–
CCCCCCOC(=O)c1ccccc1C(=O)OCCCCCC,inactive,inactive,inactive,inactive,inactive,inactive,inactive,inactive,–,–,inactive,inactive,inactive,49.5 µM (active) and inactive,inactive,inactive,inactive,inactive,inactive,–
CC(C)C(=O)OCC(C)(C)C(OC(=O)C(C)C)C(C)C (stereo not given),inactive,inactive,inactive,inactive,inactive,inactive,inactive,inactive,–,inactive,inactive,inactive,inactive,inactive,inactive,inactive,inactive,inactive,inactive,–
CC(C)NC(C)C,inactive,inactive,inactive,inactive,inactive,inactive,inactive,inactive,–,–,inactive,inactive,inactive,–,inactive,inactive,inactive,inactive,inactive,–
O=C(O)CC[N+](=O)[O-],inactive,inactive,inactive,inactive,inactive,inactive,inactive,inactive,inactive,inactive,inactive,inactive,inactive,inactive,inactive,inactive,inactive,inactive,–,inactive
Cc1cc(Cl)ccc1OCCCC(=O)O,inactive,inactive,inactive,inactive,inactive,inactive,inactive,inactive,–,inactive,inactive,inactive,inactive,–,inactive,inactive,inactive,inactive,–,inactive
C#C[C@]1(O)CC[C@H]2[C@@H]3CCC4=CC(=O)CC[C@]4(C)[C@H]3CC[C@@]21C,inactive,49 µM (active),inactive,inactive,inactive,inactive,inactive,inactive,inactive,–,inactive,inactive,inactive,inactive,inactive,inactive,inactive,inactive,–,–
CNC(=O)N(C)c1nnc(C(C)(C)C)s1,inactive,inactive,inactive,inactive,inactive,inactive,inactive,inactive,inactive,inactive,inactive,inactive,inactive,27.3 µM (active),inactive,inactive,inactive,inactive,inactive,–
